The full ranking holds about 33,000 sequences; the median of “E-score (-0.5 to 0.5)” is about -0.054, and the highest 2% start at about 0.35. The list comes from a sample in which the highest values are over-represented; it also holds similar and randomly drawn sequences.
These sequences were tested against T1, Stb5 (UniProt P38699) (assay: PBM E-score (8-mer binding enrichment) (E-score (-0.5 to 0.5)); higher = stronger / more preferred TF binding). Settings: protein concentration: 200 nM; construct: GST-full length.
T1 sequence: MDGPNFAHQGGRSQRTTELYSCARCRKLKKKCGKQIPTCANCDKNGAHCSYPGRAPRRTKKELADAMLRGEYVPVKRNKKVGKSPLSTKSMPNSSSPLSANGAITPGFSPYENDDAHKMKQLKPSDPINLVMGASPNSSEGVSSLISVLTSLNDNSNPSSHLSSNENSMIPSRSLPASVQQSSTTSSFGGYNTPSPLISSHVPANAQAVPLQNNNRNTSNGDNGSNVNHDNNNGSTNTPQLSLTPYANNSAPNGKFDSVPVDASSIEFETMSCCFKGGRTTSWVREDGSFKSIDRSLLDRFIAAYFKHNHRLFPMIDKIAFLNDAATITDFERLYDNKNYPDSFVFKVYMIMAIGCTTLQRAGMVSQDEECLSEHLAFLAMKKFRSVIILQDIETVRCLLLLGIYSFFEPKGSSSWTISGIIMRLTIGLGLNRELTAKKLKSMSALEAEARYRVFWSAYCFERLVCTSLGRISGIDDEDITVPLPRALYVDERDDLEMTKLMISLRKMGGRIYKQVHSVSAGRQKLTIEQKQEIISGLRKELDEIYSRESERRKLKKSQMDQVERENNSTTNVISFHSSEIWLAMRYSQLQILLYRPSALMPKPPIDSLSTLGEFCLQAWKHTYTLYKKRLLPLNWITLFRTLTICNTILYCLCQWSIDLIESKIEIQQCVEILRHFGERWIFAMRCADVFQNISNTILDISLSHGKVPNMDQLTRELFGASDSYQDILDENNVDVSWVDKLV
Description: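 Universal 'all 10-mer' protein binding microarrays (Agilent AMADID 015681) probed with GST-tagged S. cerevisiae TFs (full-length or DBD) made by in vitro transcription/translation (PURExpress), about 100-200 nM. Bound TF was detected with fluorescent anti-GST. Each ungapped 8-mer (which stands for itself and its reverse complement) is scored by the PBM enrichment score (E-score), a modified Wilcoxon-Mann-Whitney statistic from -0.5 to +0.5, computed with the Universal PBM Analysis Suite. Scale: above 0.35 generally sequence-specific binding.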

Sequence | PBM E-score
ACACCGTC | 0.424
ATACCAAT | -0.00644
GTCCGAGA | 0.184
AGCTGGTC | -0.26
CCTTTGCG | 0.03
ACACCGCC | 0.459
GAGCGGAC | 0.376
CCGTCGGA | 0.37
AGGTAGTA | 0.0131
GACCAAAC | -0.0734
ATTGAAAT | -0.0501
ATTCGCCC | 0.125
CCCGGGGC | 0.258
CGGACTTC | 0.374
CGGACCCA | 0.381
AGCAGTTA | -0.194
CGTGTTAG | 0.0849
ATAACCCG | 0.228
CTCTATGA | -0.245
ACTTGACC | -0.0754
AACGGCGT | 0.348
CCTTGACA | -0.071

Sequence | PBM E-score
GACCGCGC | 0.246
GGGGACTA | -0.0234
GCCCGCCC | 0.271
ACGCCGCG | 0.361
ATATACCG | 0.34
ATAATCCA | -0.0209
ACGCCGTC | 0.405
GCACTGGC | -0.0607
AGCGACGG | 0.245
GAGGCCGC | 0.322
CCGACAGC | 0.341
CCAACACC | 0.119
AGTTGTAC | 0.0567
GACACCTC | -0.0935
GGGGGTGA | -0.123
AGGAGACA | -0.131
TAACAGTA | -0.227
AACGCCGC | 0.448
ATAGAATA | -0.0414
CATCCCCG | 0.264
TACCGCTA | 0.306
ATAGACAA | -0.202

Sequence | PBM E-score
ACTACCGG | 0.279
ACCGTCGA | 0.286
CTCGGGGA | 0.0793
GTCCGCAA | 0.196
CGCTTGGA | -0.0324
CCGCCGAG | 0.28
CCGACCCA | 0.369
GCCGGTGA | 0.316
AGGGTTAC | -0.0791
CCCCGCCG | 0.381
AATTACCG | 0.395
CTGAAATA | -0.0506
ACCACCAT | -0.138
AGCGGTAC | 0.347
AGCGGAAT | 0.228
TAGAAAAA | -0.116
AAACCGAG | -0.0377
CGGCATTC | 0.285
ATTATCTA | -0.0957
CGGGTTAC | 0.0485
AATCGGTG | 0.405
GTTACCGA | 0.197

Sequence | PBM E-score
GCCGTTCC | 0.202
AGGGCCTA | 0.0959
ATATCCGC | 0.402
AGTCGGAG | 0.302
CGGGTCTA | 0.412
AACCGTGT | -0.115
CATATCAC | 0.0389
CCGCGGTC | 0.32
AGACCGCG | 0.297
CCCTGTAA | -0.0001
CCCCGAGG | 0.148
ATACCGGC | 0.304
ACCCTTTG | 0.0498
CGTCGGTC | 0.325
ACGGACAG | 0.00554
CGGCGGCA | 0.411
AGCTCCCC | -0.226
GAAGAATA | -0.123
CTCTAGAC | -0.146
GGTATGTA | 0.18
AGGGTTAA | -0.179
